Inconclusive results are not listed. Values without a mark were called inactive. Calls of active or inactive are those of the source. The call rests on the fitted dose curve; in most records, active means well fitted curve in the direction sought with a large enough effect in the repeat runs; inconclusive means weak or mixed curves; inactive means no such curve, though single readings can be large; an effect the other way counts as inactive or inconclusive.
Experiment: qHTS assay to identify small molecule antagonists of the retinoid acid receptor (RAR) signaling pathway - cell viability counter screen (AID 1159551); further: nearly all actives have a fitted effect of over 35% in size
Conditions: C3RL4 cells viability, ATP luminescence (CellTiter-Glo), 6 h; series mostly up to 92.4 µM; activity change, negative = cytotoxicity: at the top concentration
Procedure, shortened: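 Retinol-stimulated (1 uM final) C3RL4 cells, compound 6 h, 37 C; readout CellTiter-Glo luminescence (ATP) after 30 min RT incubation.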
On the % scale 0 is the no-effect control and ±100 the full control effect.

Row | SMILES | activity change, negative = cytotoxicity
1 | CCOC(=O)COc1ccc2c(C)c(CCN(CC)CC)c(=O)oc2c1Cl | 2.58% [at 42.5 µM]
2 | CCCCCCC(O)CO (centres undefined) | -0.632%
3 | NCC1CCC(C(=O)Oc2ccc(CCC(=O)O)cc2)CC1 (centres undefined) | 0.311% [at 42.5 µM]
4 | OCCC(F)(F)C(F)(F)C(F)(F)C(F)(F)C(F)(F)C(F)(F)F | 3.74%
5 | CCOC(=O)CC(C(C)=O)C(C)=O | 1.65%
6 | CCCCCCCCOCCC#N | -0.394%
7 | CC(=O)OC/C=C(/C)CCC=C(C)C | 4.58%
8 | CN(C)CCCN(C)C | -1.41% [at 8.39 µM]
9 | CCCC(=O)C(CC)Sc1ccoc1C (centres undefined) | -0.0926%
10 | CCCCCCCCCCCBr | 0.44% [at 42.5 µM]
11 | Clc1cc(Cl)c(Cl)c(Cl)c1Cl | 2.14%
12 | CCCCN=C(N)N=C(N)N | -1.24% [at 42.5 µM]
13 | COC(=O)c1c(C)cc(O)c(C)c1O | 1.53%
14 | CC(C)(C)C(=O)CCc1ccc(Cl)cc1 | -1.14%
15 | Cc1ccccc1C#N | 2.37%
16 | CC(C)(C)c1ccc(N)cc1 | 0.485%
17 | COc1cc(OC)cc(OC)c1 | -0.0616% [at 42.5 µM]
18 | Cc1ccc(Br)cc1 | -0.585%
19 | C=CCON/C(CCC)=C1\C(=O)CC(C)(C)C(C(=O)OC)=C1O | -1.74%

Row | SMILES | activity change, negative = cytotoxicity
20 | C[C@@H]1CCC[C@H](C)N1CCCC(O)(c1ccccc1)c1ccccn1 (some centres undefined) | -0.293% [at 42.5 µM]
21 | NNC(=O)OCc1ccccc1 | 2.46%
22 | CC(C)(C)c1ccc(C(=O)CCCCl)cc1 | -4.78% [at 42.5 µM]
23 | C[C@@H](CN1CC(=O)NC(=O)C1)N1CC(=O)NC(=O)C1 | 0.498% [at 42.5 µM]
24 | CC(C)(O)CCCC1=CCC(C=O)CC1 (centres undefined) | 1.28%
25 | O=C(c1ccccc1)c1cccc(O)c1 | 4.43%
26 | O=CN1CCCCC1 | -1.97%
27 | CN1C(CCl)Nc2cc(Cl)c(S(N)(=O)=O)cc2S1(=O)=O (centres undefined) | -1.15% [at 42.5 µM]
28 | CCOCCOCCOC(C)=O | 1.35%
29 | Cc1ccc(OC(=O)CC(C)C)cc1 | 0.867%
30 | COC(C)(C)CC(C)=O | 2.44%
31 | CCCOc1ccc(C(=O)OCCN(CC)CC)cc1N | 0.555% [at 42.5 µM]
32 | CC[N+](C)(CC)CC | 0.748%
33 | Nc1nc(Cl)cc(Cl)n1 | 4.36%
34 | O=Cc1ccc(C(=O)O)cc1 | 2.3%
35 | O=P(O)(O)C(O)(Cc1cccnc1)P(=O)(O)O | -0.928% [at 42.5 µM]
36 | CCCCCCCCC1CO1 (centres undefined) | 1.68%
37 | COc1cc2nc(N3CCN(C(=O)C4CCCO4)CC3)nc(N)c2cc1OC (centres undefined) | -2.51% [at 42.5 µM]
38 | CCCCCCCCCCCCCCCC(=O)OC | 3.42% [at 19 µM]

Experiment: qHTS assay to identify small molecule antagonists of the retinoic acid receptor (RAR) signaling pathway (AID 1159552; further: nearly all actives have a fitted effect of over 50% in size)
Conditions: C3RL4 RARE luciferase reporter, retinol-stimulated, 6 h; series mostly up to 92.4 µM; activity, negative = inhibition: at the top concentration
Procedure, shortened: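 Luminescence from a RARE luciferase reporter in C3RL4 cells served as read-out. Cells received compounds together with 1 uM final retinol and incubated 6 hr at 37 C before detection reagent was added for 30 min at room temperature.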

Row | SMILES | activity, negative = inhibition
39 | CCOC(=O)COc1ccc2c(C)c(CCN(CC)CC)c(=O)oc2c1Cl | 29.4% [at 42.5 µM]
40 | CCCCCCC(O)CO (centres undefined) | -11.2%
41 | NCC1CCC(C(=O)Oc2ccc(CCC(=O)O)cc2)CC1 (centres undefined) | -6.85% [at 42.5 µM]
42 | OCCC(F)(F)C(F)(F)C(F)(F)C(F)(F)C(F)(F)C(F)(F)F | -3%
43 | CCOC(=O)CC(C(C)=O)C(C)=O | 6.79%
44 | CCCCCCCCOCCC#N | -14.1%
45 | CC(=O)OC/C=C(/C)CCC=C(C)C | 15.3%
46 | CN(C)CCCN(C)C | 0.227% [at 8.39 µM]
47 | CCCC(=O)C(CC)Sc1ccoc1C (centres undefined) | -10.2%
48 | CCCCCCCCCCCBr | -8.03% [at 42.5 µM]
49 | Clc1cc(Cl)c(Cl)c(Cl)c1Cl | -0.289%
50 | CCCCN=C(N)N=C(N)N | -8.95% [at 42.5 µM]
51 | COC(=O)c1c(C)cc(O)c(C)c1O | 16.8%
52 | CC(C)(C)C(=O)CCc1ccc(Cl)cc1 | 5.77%
53 | Cc1ccccc1C#N | 22.8%
54 | CC(C)(C)c1ccc(N)cc1 | 66.6%
55 | COc1cc(OC)cc(OC)c1 | -3.17% [at 42.5 µM]
56 | Cc1ccc(Br)cc1 | -2.26%
57 | C=CCON/C(CCC)=C1\C(=O)CC(C)(C)C(C(=O)OC)=C1O | 0.707%

Row | SMILES | activity, negative = inhibition
58 | C[C@@H]1CCC[C@H](C)N1CCCC(O)(c1ccccc1)c1ccccn1 (some centres undefined) | 15.7% [at 42.5 µM]
59 | NNC(=O)OCc1ccccc1 | -3.19%
60 | CC(C)(C)c1ccc(C(=O)CCCCl)cc1 | 162% [at 42.5 µM]
61 | C[C@@H](CN1CC(=O)NC(=O)C1)N1CC(=O)NC(=O)C1 | 7.29% [at 42.5 µM]
62 | CC(C)(O)CCCC1=CCC(C=O)CC1 (centres undefined) | 45.1%
63 | O=C(c1ccccc1)c1cccc(O)c1 | 9.93%
64 | O=CN1CCCCC1 | 1.34%
65 | CN1C(CCl)Nc2cc(Cl)c(S(N)(=O)=O)cc2S1(=O)=O (centres undefined) | 1.39% [at 42.5 µM]
66 | CCOCCOCCOC(C)=O | 2.11%
67 | Cc1ccc(OC(=O)CC(C)C)cc1 | 9.45%
68 | COC(C)(C)CC(C)=O | 18.9%
69 | CCCOc1ccc(C(=O)OCCN(CC)CC)cc1N | 16.9% [at 42.5 µM]
70 | CC[N+](C)(CC)CC | 6.68%
71 | Nc1nc(Cl)cc(Cl)n1 | 33.1%
72 | O=Cc1ccc(C(=O)O)cc1 | -8.6%
73 | O=P(O)(O)C(O)(Cc1cccnc1)P(=O)(O)O | 6.8% [at 42.5 µM]
74 | CCCCCCCCC1CO1 (centres undefined) | 9.52%
75 | COc1cc2nc(N3CCN(C(=O)C4CCCO4)CC3)nc(N)c2cc1OC (centres undefined) | 36.8% [at 42.5 µM]
76 | CCCCCCCCCCCCCCCC(=O)OC | -7.57% [at 19 µM]

Experiment: qHTS assay to identify small molecule agonists of the retinoic acid receptor (RAR) signaling pathway (AID 1159553); further: potency means the concentration at half of the fitted maximal effect
Conditions: C3RL4 RARE luciferase reporter, agonist, 6 h; series mostly up to 73.3 µM; activation: at the top concentration
Procedure, shortened: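 Reporter readout comes from luciferase under RARE control in C3RL4 cells; compound exposure lasts 6 hr at 37 C in 5% CO2, and luminescence is recorded following a 30 min room-temperature incubation with reagent.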

Row | SMILES | activation | Potency
77 | CCOC(=O)COc1ccc2c(C)c(CCN(CC)CC)c(=O)oc2c1Cl | 0.244% | 
78 | CCCCCCC(O)CO (centres undefined) | -0.155% | 
79 | NCC1CCC(C(=O)Oc2ccc(CCC(=O)O)cc2)CC1 (centres undefined) | -1.18% | 
80 | OCCC(F)(F)C(F)(F)C(F)(F)C(F)(F)C(F)(F)C(F)(F)F | 0.845% | 
81 | CCOC(=O)CC(C(C)=O)C(C)=O | 0.176% | 
82 | CCCCCCCCOCCC#N | -0.849% | 
83 | CC(=O)OC/C=C(/C)CCC=C(C)C | 1.96% | 
84 | CN(C)CCCN(C)C | 0.0534% [at 8.36 µM] | 
85 | CCCC(=O)C(CC)Sc1ccoc1C (centres undefined) | 0.226% | 
86 | CCCCCCCCCCCBr | -1.62% | 
87 | Clc1cc(Cl)c(Cl)c(Cl)c1Cl | -1.47% | 
88 | CCCCN=C(N)N=C(N)N | -6.05% | 
89 | COC(=O)c1c(C)cc(O)c(C)c1O | 0.0138% | 
90 | CC(C)(C)C(=O)CCc1ccc(Cl)cc1 | 0.371% | 
91 | Cc1ccccc1C#N | -0.304% | 
92 | CC(C)(C)c1ccc(N)cc1 | 6.84% | 
93 | COc1cc(OC)cc(OC)c1 | -2.25% | 
94 | Cc1ccc(Br)cc1 | 0.895% | 
95 | C=CCON/C(CCC)=C1\C(=O)CC(C)(C)C(C(=O)OC)=C1O | -0.544% | 

Row | SMILES | activation | Potency
96 | C[C@@H]1CCC[C@H](C)N1CCCC(O)(c1ccccc1)c1ccccn1 (some centres undefined) | 0.0341% | 
97 | NNC(=O)OCc1ccccc1 | 7.96% | 
98 | CC(C)(C)c1ccc(C(=O)CCCCl)cc1 |  | 5.96 µM (active)
99 | C[C@@H](CN1CC(=O)NC(=O)C1)N1CC(=O)NC(=O)C1 | 1% | 
100 | CC(C)(O)CCCC1=CCC(C=O)CC1 (centres undefined) | 2.29% [at 94.8 µM] | 
101 | O=C(c1ccccc1)c1cccc(O)c1 | 7.47% [at 94.8 µM] | 
102 | O=CN1CCCCC1 | 0.455% | 
103 | CN1C(CCl)Nc2cc(Cl)c(S(N)(=O)=O)cc2S1(=O)=O (centres undefined) | 0.739% | 
104 | CCOCCOCCOC(C)=O | 0.0136% [at 94.8 µM] | 
105 | Cc1ccc(OC(=O)CC(C)C)cc1 | 1.85% | 
106 | COC(C)(C)CC(C)=O | 1.36% | 
107 | CCCOc1ccc(C(=O)OCCN(CC)CC)cc1N | 6.36% | 
108 | CC[N+](C)(CC)CC | 1.04% | 
109 | Nc1nc(Cl)cc(Cl)n1 | 0.366% | 
110 | O=Cc1ccc(C(=O)O)cc1 | -1.78% [at 94.8 µM] | 
111 | O=P(O)(O)C(O)(Cc1cccnc1)P(=O)(O)O | 1.62% | 
112 | CCCCCCCCC1CO1 (centres undefined) | -0.522% [at 94.8 µM] | 
113 | COc1cc2nc(N3CCN(C(=O)C4CCCO4)CC3)nc(N)c2cc1OC (centres undefined) | 4.61% | 
114 | CCCCCCCCCCCCCCCC(=O)OC | -1.87% [at 34.3 µM] | 
